Growth data for eight molecules are collected here from PubChem BioAssay (NCI).

Some test systems named below: HCT-15 colon; HT29 colon; SNB-75 CNS; SNB-19 CNS; U251 CNS; PC-3 prostate; SK-MEL-5 melanoma; UACC-62 melanoma; LOX IMVI melanoma; SK-MEL-28 melanoma; SK-MEL-2 melanoma; EKVX NSCLC; SN12C renal; TK-10 renal; ACHN renal; A498 renal; CCRF-CEM leukemia; MOLT-4 leukemia; SR leukemia; UO-31 renal.
Holding throughout (experiment): NCI-60 one-dose screen, 48 h (100 = growth as untreated, 0 = no growth, -100 = all killed)
Common to all, as to settings: 10 µM unless noted

Structures are written as SMILES. Compounds without any hit were thinned out: in the full panel of roughly 83,000, 20% have a hit.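 How to read the values: 0–100, growth inhibition (40 = 60% inhibited); 0, no net growth; -100 to 0, cell death (-40 = 40% of starting cells died; -100 = all dead).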 A number with no mark means an inactive call. Active and inactive are the calls of the source. How the source made its calls: active means growth percent below 10; inactive means the rest.

On to `Cc1ccc(C(=O)/C(=C/c2ccc([N+](=O)[O-])cc2)S(=O)Cc2ccccc2)cc1` (configuration not stated), for which the growth was -8.82% (active) in the experiment with HCT-15 colon; -21% (active) in the experiment on HT29 colon; 43.4% in the experiment with SNB-75 CNS; 34.8% with SNB-19 CNS; 13.4% in the experiment with U251 CNS; -0.822% (active) in the experiment with PC-3 prostate. The growth in the experiment on SK-MEL-5 melanoma is 37.8%; in the experiment with UACC-62 melanoma, -54.9% (active); in the experiment on LOX IMVI melanoma, -82.1% (active); in the experiment on SK-MEL-28 melanoma, 17.1%; in the experiment on SK-MEL-2 melanoma it was 57.9%; with EKVX NSCLC, 30.3%. Also, the growth with SN12C renal is -41.1% (active); with TK-10 renal, 6.85% (active); in the experiment with ACHN renal, -52.8% (active); in the experiment on A498 renal, 41%; with CCRF-CEM leukemia it was 6.67% (active); in the experiment on MOLT-4 leukemia, 1.79% (active). The growth in the experiment with SR leukemia is 0.101% (active).

Regarding `Cc1nnc(/N=C2\NC(=O)/C(=C/c3ccsc3)S2)s1`, the growth is 88% in the experiment on HCT-15 colon; 90.6% in the experiment on HT29 colon; 74.3% in the experiment with SNB-75 CNS; 100% with SNB-19 CNS; 94.6% in the experiment with U251 CNS; 89.6% in the experiment with PC-3 prostate. Also, the growth in the experiment on SK-MEL-5 melanoma is 98.4%; with UACC-62 melanoma it was 102%; with LOX IMVI melanoma it was 87.7%; with SK-MEL-28 melanoma, 101%; with SK-MEL-2 melanoma, 95.5%; with EKVX NSCLC, 93.6%. Further, the growth is 99.7% with SN12C renal; 96.7% with TK-10 renal; 106% in the experiment with ACHN renal; 87.7% with A498 renal; 95.1% in the experiment on CCRF-CEM leukemia; 95% with MOLT-4 leukemia. Besides, the growth with SR leukemia was 103%.

With `CCSc1nc(Cl)c(C#N)c(-c2ccc(F)cc2)n1`, the growth was 88.1% with HCT-15 colon; 92.6% in the experiment on HT29 colon; 80.3% in the experiment on SNB-75 CNS; 92.7% in the experiment on SNB-19 CNS; 91.6% in the experiment with U251 CNS; 98.9% with PC-3 prostate. For the same molecule, the growth was 97.1% in the experiment on SK-MEL-5 melanoma; 93.4% with UACC-62 melanoma; 87.1% in the experiment on LOX IMVI melanoma; 101% in the experiment on SK-MEL-28 melanoma; 102% in the experiment on SK-MEL-2 melanoma; 95.2% in the experiment with EKVX NSCLC. Moreover, the growth with SN12C renal was 95.4%; in the experiment on TK-10 renal, 101%; in the experiment on ACHN renal, 100%; with A498 renal, 92.3%; in the experiment on CCRF-CEM leukemia, 50.4%; in the experiment with MOLT-4 leukemia, 48.4%. Besides, in the experiment with SR leukemia, the growth is 3.84% (active).

Regarding `CC(=O)c1cnc(-c2ccccc2)nc1CBr`, the growth in the experiment on HCT-15 colon was 63.5%; in the experiment on HT29 colon, 43.5%; in the experiment with SNB-75 CNS, 73.4%; in the experiment with SNB-19 CNS, 81%; in the experiment on U251 CNS it was 79.5%; in the experiment on PC-3 prostate, 73%. The growth in the experiment on SK-MEL-5 melanoma was 91.6%; in the experiment on UACC-62 melanoma, 84.3%; in the experiment with LOX IMVI melanoma, -39.9% (active); in the experiment with SK-MEL-28 melanoma, 104%; in the experiment on SK-MEL-2 melanoma, 98.3%; in the experiment with EKVX NSCLC, 79.7%. In addition, the growth in the experiment on SN12C renal is 51.2%; in the experiment on TK-10 renal, 79%; in the experiment on ACHN renal it was 35.3%; in the experiment with A498 renal, 82%; in the experiment with CCRF-CEM leukemia, 35.8%; in the experiment on MOLT-4 leukemia it was 26%. In addition, the growth in the experiment with SR leukemia is -20.9% (active).

Turning to `CC(C)NS(=O)(=O)c1cccc(-c2ccc3c(=O)n(CCCN)c4c(c3c2)C(=O)c2ccccc2-4)c1`, the growth is 102% in the experiment with HCT-15 colon; 89.6% in the experiment with HT29 colon; 82.3% in the experiment with SNB-75 CNS; 111% with SNB-19 CNS; 104% in the experiment on U251 CNS; 102% in the experiment on PC-3 prostate. Moreover, the growth in the experiment with SK-MEL-5 melanoma was 98.8%; in the experiment on UACC-62 melanoma it was 108%; in the experiment on LOX IMVI melanoma, 94.4%; in the experiment on SK-MEL-28 melanoma, 110%; with SK-MEL-2 melanoma it was 111%; in the experiment with EKVX NSCLC it was 100%. The growth was 113% in the experiment with SN12C renal; 96.8% in the experiment with TK-10 renal; 101% in the experiment with ACHN renal; 103% with A498 renal; 88.2% in the experiment on CCRF-CEM leukemia; 95.6% with MOLT-4 leukemia. Further, the growth with SR leukemia is 77.6%.

Take `Clc1ccc2c(NCCCNC3CCCCC3)ccnc2c1`: the growth with HCT-15 colon was 84.8%; with HT29 colon it was 48.1%; in the experiment with SNB-75 CNS, 89.8%; in the experiment on SNB-19 CNS it was 110%; with U251 CNS it was 93.8%; in the experiment with SK-MEL-5 melanoma, 99.9%. Moreover, the growth in the experiment with UACC-62 melanoma is 111%; in the experiment on LOX IMVI melanoma, 96.7%; with SK-MEL-28 melanoma it was 116%; in the experiment with SK-MEL-2 melanoma it was 107%; with EKVX NSCLC it was 66.2%; with SN12C renal, 97%. Moreover, the growth in the experiment with UO-31 renal is 83%; in the experiment with TK-10 renal, 111%; with ACHN renal it was 116%; in the experiment with A498 renal, 98.9%; in the experiment on CCRF-CEM leukemia, 67.7%; with MOLT-4 leukemia, 6.38% (active). In the experiment with SR leukemia, the growth was 46.8%.

Regarding `C=C1C(=O)O[C@H]2[C@H]1CC/C(COC(=O)N1CCC[C@H]1C(=O)Nc1ccc(OC)c(C(N)=O)c1O)=C\CC[C@@]1(C)O[C@@H]21`, the growth is 59.6% in the experiment with HCT-15 colon; -8.09% (active) in the experiment on HT29 colon; 84% in the experiment on SNB-75 CNS; 60.5% in the experiment with SNB-19 CNS; 51.6% with U251 CNS; 63.7% in the experiment with SK-MEL-5 melanoma. The growth with UACC-62 melanoma was 34.5%; in the experiment on LOX IMVI melanoma, 43.4%; in the experiment on SK-MEL-28 melanoma, 49.4%; in the experiment on SK-MEL-2 melanoma, 66.5%; in the experiment on EKVX NSCLC, 77%; in the experiment on SN12C renal, 12.9%. For the same molecule, the growth is 41.2% in the experiment with UO-31 renal; -4.11% (active) with TK-10 renal; 30.6% in the experiment with ACHN renal; 87.9% with A498 renal; -12.6% (active) in the experiment with CCRF-CEM leukemia; 8.14% (active) in the experiment with MOLT-4 leukemia. Also, in the experiment on SR leukemia, the growth was 13.9%.

As to `O=C1NN(c2ccccc2)C(c2ccc3c(c2)OCO3)N2CCC[C@@H]12` (some centres not stated), the growth is 102% in the experiment on HCT-15 colon; 85.8% in the experiment on HT29 colon; 93.6% in the experiment on SNB-75 CNS; 103% in the experiment with SNB-19 CNS; 95.1% with U251 CNS; 106% in the experiment with SK-MEL-5 melanoma. The growth in the experiment on UACC-62 melanoma was 92%; in the experiment with LOX IMVI melanoma it was 91.9%; in the experiment with SK-MEL-28 melanoma it was 111%; in the experiment with SK-MEL-2 melanoma, 89.8%; in the experiment with EKVX NSCLC it was 102%; in the experiment with SN12C renal, 110%. Further, the growth in the experiment on UO-31 renal is 85.4%; in the experiment on TK-10 renal it was 92.2%; in the experiment with ACHN renal, 101%; in the experiment with A498 renal, 97.5%; with CCRF-CEM leukemia it was 108%; with MOLT-4 leukemia it was 102%. For the same molecule, the growth with SR leukemia is 92.1%.
